According to the supplement of paper PMC11001985:
Unmarked numbers belong to inactive results.

Compound: C#CCNC(=O)CCSSCCC(=O)NCCc1ccc(C=O)c(C=O)c1
Assay: lysine labeling ratio R10:1 (500 µM / 50 µM probe), SILAC-ABPP in living cells; higher = lower intrinsic lysine reactivity toward the probe, active = 2 or less
Settings: HeLa; probe concentrations 500 vs 50 µM
Procedure, shortened: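 For each lysine, R is the median over forward and reverse replicates of the filtered median MS1 peptide ratio of high probe to low probe. The probe, an alkyne-tagged, disulfide-linked lysine probe, was given at 500 µM or 50 µM to living SILAC light and heavy HeLa cells in PBS at room temperature, with label swaps. Values are capped at 20.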

Sequence of UniProt Q8WWI1 (Q8WWI1 whole entry): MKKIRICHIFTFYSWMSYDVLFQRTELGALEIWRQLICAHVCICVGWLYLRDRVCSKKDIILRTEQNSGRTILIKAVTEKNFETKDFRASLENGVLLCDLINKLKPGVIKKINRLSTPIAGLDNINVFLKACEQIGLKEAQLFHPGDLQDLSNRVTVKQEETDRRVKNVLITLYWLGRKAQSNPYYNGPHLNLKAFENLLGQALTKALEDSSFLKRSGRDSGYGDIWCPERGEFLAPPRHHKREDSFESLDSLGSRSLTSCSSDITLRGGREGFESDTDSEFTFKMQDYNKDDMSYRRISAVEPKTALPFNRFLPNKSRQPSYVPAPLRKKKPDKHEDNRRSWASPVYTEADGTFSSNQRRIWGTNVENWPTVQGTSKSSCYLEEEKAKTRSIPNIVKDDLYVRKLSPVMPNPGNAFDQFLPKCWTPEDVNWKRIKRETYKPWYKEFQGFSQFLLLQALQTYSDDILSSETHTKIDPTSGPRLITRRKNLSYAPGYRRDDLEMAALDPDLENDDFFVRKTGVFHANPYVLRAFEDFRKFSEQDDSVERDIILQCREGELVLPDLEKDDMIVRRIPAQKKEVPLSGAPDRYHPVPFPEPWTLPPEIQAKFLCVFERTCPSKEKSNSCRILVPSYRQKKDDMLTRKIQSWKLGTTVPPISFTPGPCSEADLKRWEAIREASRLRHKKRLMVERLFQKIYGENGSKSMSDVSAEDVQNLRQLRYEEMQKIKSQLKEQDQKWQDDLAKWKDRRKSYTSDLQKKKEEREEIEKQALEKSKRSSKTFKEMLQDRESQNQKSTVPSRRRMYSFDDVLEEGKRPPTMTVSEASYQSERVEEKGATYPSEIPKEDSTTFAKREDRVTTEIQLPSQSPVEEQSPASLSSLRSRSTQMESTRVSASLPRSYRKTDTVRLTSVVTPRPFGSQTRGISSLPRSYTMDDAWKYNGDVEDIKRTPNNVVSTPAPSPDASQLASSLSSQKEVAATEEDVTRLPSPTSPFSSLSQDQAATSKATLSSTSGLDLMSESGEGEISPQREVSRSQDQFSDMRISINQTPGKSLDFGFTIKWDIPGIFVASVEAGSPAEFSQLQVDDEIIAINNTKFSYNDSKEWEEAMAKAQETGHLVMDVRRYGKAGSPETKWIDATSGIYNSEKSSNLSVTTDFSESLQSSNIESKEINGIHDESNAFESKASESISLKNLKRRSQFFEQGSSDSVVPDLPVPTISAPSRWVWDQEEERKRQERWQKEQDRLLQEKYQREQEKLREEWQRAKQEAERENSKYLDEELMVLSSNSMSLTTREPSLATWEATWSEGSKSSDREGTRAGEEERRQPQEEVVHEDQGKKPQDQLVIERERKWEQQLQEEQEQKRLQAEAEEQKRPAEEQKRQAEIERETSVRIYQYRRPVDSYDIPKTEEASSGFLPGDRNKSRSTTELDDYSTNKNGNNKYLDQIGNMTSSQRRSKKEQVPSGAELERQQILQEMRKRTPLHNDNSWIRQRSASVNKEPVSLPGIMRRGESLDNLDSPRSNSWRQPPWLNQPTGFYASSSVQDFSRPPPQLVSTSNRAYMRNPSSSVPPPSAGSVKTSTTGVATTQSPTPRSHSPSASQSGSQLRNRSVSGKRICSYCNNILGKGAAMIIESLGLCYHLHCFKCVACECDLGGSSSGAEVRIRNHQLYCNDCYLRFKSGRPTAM
Sequence of UniProt Q08380 (Q08380 whole entry): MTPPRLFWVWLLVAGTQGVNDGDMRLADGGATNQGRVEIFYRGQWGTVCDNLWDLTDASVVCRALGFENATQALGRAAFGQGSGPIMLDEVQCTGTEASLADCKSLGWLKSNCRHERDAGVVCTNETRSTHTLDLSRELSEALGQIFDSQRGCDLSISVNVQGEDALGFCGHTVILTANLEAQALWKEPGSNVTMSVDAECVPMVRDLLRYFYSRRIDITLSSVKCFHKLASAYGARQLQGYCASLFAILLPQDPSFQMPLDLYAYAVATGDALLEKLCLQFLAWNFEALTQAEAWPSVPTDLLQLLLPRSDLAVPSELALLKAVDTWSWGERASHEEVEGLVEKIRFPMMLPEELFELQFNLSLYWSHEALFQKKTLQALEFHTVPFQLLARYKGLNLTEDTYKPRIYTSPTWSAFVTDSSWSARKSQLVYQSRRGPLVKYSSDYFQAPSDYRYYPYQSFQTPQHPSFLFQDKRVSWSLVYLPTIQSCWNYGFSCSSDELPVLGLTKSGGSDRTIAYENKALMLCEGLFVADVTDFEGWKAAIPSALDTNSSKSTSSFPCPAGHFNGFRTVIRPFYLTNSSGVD
Sequence of UniProt P50897 (P50897 whole entry): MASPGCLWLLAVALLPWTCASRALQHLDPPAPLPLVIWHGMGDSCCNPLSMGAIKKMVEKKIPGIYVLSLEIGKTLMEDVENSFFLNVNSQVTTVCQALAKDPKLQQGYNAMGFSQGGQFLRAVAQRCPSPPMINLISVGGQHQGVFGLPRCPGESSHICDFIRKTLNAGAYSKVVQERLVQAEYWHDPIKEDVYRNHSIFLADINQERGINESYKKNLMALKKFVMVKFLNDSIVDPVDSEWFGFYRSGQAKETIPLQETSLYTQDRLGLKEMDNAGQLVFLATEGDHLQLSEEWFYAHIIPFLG
Sequence of UniProt O75054 (O75054 whole entry): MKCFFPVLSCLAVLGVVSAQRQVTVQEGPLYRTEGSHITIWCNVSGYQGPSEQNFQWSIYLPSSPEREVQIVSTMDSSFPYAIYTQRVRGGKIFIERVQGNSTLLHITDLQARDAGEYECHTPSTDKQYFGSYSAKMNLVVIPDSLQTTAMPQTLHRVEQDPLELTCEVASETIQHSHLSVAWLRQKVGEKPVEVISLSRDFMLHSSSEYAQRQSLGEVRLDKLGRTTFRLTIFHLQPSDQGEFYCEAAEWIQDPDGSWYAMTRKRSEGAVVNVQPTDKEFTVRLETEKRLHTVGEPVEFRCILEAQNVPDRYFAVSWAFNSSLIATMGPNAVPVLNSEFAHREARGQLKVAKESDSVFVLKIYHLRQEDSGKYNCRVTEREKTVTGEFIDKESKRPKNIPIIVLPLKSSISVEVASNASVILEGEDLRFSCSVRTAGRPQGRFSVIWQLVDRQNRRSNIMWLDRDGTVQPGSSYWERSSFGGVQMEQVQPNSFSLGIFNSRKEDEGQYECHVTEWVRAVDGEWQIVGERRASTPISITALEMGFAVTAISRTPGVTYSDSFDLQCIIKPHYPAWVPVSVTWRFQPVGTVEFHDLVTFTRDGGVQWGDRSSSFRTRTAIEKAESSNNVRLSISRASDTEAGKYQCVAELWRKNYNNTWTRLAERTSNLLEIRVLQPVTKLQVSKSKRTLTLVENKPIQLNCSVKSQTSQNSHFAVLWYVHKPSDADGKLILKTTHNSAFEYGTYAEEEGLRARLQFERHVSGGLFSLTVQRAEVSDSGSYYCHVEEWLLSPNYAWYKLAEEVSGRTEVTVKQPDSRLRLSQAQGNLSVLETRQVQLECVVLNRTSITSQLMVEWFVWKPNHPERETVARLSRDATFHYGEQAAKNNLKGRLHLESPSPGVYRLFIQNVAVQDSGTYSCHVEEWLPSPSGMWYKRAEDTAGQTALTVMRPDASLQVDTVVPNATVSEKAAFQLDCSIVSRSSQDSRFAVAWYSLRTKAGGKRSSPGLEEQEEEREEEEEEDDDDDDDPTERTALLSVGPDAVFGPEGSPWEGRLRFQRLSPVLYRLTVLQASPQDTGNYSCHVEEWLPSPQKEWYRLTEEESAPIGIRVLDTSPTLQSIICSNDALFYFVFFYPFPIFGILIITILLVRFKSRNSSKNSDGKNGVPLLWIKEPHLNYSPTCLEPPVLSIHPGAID
Sequence of UniProt P06733 (P06733 whole entry): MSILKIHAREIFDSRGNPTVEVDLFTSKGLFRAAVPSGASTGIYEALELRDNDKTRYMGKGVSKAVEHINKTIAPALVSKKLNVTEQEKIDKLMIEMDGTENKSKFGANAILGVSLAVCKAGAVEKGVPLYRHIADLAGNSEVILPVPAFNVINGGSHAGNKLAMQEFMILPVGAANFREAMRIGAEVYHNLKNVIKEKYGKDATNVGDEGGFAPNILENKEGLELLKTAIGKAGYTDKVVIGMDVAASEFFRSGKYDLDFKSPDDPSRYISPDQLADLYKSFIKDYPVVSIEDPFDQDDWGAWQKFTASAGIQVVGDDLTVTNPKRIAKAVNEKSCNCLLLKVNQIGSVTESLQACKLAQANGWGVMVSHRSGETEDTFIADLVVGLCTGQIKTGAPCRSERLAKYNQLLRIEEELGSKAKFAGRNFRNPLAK
Sequence of UniProt P80303 (P80303 whole entry): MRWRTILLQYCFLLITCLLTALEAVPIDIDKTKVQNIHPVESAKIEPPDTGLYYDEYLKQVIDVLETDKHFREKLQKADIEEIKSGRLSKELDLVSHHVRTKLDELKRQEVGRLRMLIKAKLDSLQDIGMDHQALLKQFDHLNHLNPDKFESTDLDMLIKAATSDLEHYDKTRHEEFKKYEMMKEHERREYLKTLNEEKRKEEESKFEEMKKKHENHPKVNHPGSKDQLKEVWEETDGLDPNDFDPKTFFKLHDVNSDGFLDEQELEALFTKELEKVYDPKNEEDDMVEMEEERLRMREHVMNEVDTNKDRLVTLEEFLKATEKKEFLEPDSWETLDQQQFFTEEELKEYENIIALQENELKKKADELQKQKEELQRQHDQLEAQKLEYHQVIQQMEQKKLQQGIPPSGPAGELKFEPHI
Sequence of UniProt P50454 (P50454 whole entry): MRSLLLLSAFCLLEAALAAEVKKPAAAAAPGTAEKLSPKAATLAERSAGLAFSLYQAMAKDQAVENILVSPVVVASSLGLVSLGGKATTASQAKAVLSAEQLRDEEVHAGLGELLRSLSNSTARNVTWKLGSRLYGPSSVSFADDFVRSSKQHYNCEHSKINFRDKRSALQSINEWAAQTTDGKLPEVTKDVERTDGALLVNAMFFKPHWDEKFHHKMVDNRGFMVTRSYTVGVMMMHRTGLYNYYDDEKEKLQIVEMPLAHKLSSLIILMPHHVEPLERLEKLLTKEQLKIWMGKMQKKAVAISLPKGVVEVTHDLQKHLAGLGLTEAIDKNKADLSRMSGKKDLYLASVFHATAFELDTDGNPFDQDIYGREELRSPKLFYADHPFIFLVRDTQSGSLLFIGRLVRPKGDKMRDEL

Target	lysine labeling ratio R10:1
NPR3 (lysine site: K127) (UniProt P17342)	4.43
DYNC1H1 (lysine site: K4171) (UniProt Q14204)	2.12
UniProt P61978 (lysine site: K179)	3.68
ENO1 (lysine site: K256) (UniProt P06733)	1.87 (active)
IL6ST (lysine site: K335) (UniProt P40189)	0.692 (active)
APOC3 (lysine site: K44) (UniProt P02656)	3.68
LGALS3BP (lysine site: K427) (UniProt Q08380)	2.98
PPT1 (lysine site: K174) (UniProt P50897)	1.29 (active)
TNKS1BP1 (lysine site: K1680) (UniProt Q9C0C2)	2.22
PTPRF (lysine site: K1103) (UniProt P10586)	7.4
IGSF3 (lysine site: K92) (UniProt O75054)	2.4
UniProt O95980 (lysine site: K747)	1.22 (active)
NUCB2 (lysine site: K84) (UniProt P80303)	1.63 (active)
GGT1 (lysine site: K181) (UniProt P19440)	1.46 (active)
CDH2 (lysine site: K448) (UniProt P19022)	3.81
LMO7 (lysine site: K1248) (UniProt Q8WWI1)	0.993 (active)
SERPINH1 (lysine site: K160) (UniProt P50454)	2.81
